AMA1 RON2 block: AMA1-RON2 (P. falciparum) interaction inhibition; AlphaScreen AMA1-biotinylated RON2 peptide binding; Potency, µM (highest dose often 58.2 µM), actives largely listed as inhibitors; hit rate 0.2% among 360,000; further: nearly all actives have a fitted effect of over 45% in size
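AMA1 (3D7) with his tag at 25 nM final met compounds first, then biotinylated RON2 peptide at 25 nM; detection used donor plus acceptor beads, 10 µg/mL apiece, read by AlphaScreen after 30 min at room temperature.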
SARS PLpro yeast: blocks SARS-CoV papain-like protease in a yeast assay; S. cerevisiae expressing SARS-CoV PLpro, growth rescue; Potency, µM (top dose mostly 32.9 µM), hits mostly activators; hit rate 0.19% among 330,000; AID 485353; calls by dose curve; further: nearly all actives have a fitted effect of over 55% in size
Pf growth 96h: P. falciparum growth inhibition at 96 hours | P. falciparum luciferase reporter growth, 96 h | Potency, µM (top dose mostly 28.7 µM), actives largely listed as inhibitors | hit rate 6.9% among 320,000
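96 h incubation, 37 C, 5% CO2, of luciferase-reporter P. falciparum-infected RBCs (2% hematocrit, 0.05% parasitemia final) with test compounds; endpoint luminescence.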
Pf growth 48h: inhibits P. falciparum growth in the first generation, 48 h; P. falciparum luciferase growth in erythrocytes, 48 h; Potency, µM (titrated, usually from 28.7 µM), most hits filed as inhibitors; hit rate 5.9% among 310,000
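Read-out is firefly luciferase luminescence from an integrated reporter in P. falciparum, so falling signal marks reduced parasite growth. Infected erythrocytes were at 2% hematocrit and 0.1% parasitemia (final) in Albumax-supplemented RPMI 1640.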
CHX counter: counter-screen hit for Shiga toxin inhibitors, cycloheximide | cell reporter, cycloheximide protein synthesis inhibition counterscreen | max response, % | hit rate 12% among 300,000 | AID 2314; in the data active means max response mostly above about 13%, no sharp cut-off; inactive means mostly below about 14%; further: read at 38.3 µM for the half of the compounds with a filed dose
Shiga toxin inh: inhibitors of Shiga toxin in Vero cells. inhibition, % at 38.7 µM. AID 2315. Vero cells, Shiga toxin protein synthesis inhibition reporter. hit rate 9.2% among 290,000; in the data active means inhibition mostly above about 28%, no sharp cut-off; inactive means mostly below about 43%
Large screens that a line does not name were inactive; ! = a repeat was not active. Most compounds without a hit are left out; they make up all but 19% or so of the library. Unless noted, the call rests on the fitted dose curve; in most records, active means well fitted curve in the direction sought with a large enough effect; inconclusive means small, poorly fitted or top-dose-only effect, or another doubt; inactive means no such curve, though single readings can be large; an effect the other way counts as inactive or inconclusive.

COc1cccc(NC(=O)CSc2nc3ccccc3nc2N2CCOCC2)c1	Pf growth 96h inconclusive, CHX counter 24!
C/C(=N\NC(=O)c1ccc(N(C)C)cc1)c1cccnc1	CHX counter 23
COc1ccccc1C(=O)NCc1ccco1	none
COc1ccc(C(=O)Nc2ccc([N+](=O)[O-])cn2)c(OC)c1	CHX counter 36, Shiga toxin inh 107
Cc1ccc(C)n1-c1ccc(-c2ccnc(N)n2)cc1	Pf growth 96h inconclusive, Pf growth 48h inconclusive, CHX counter 24
Cc1c2c(nc3ccccc13)CCC(C(C)(C)C)C2 (stereo not given)	CHX counter 26, Shiga toxin inh 62
Cc1cccc(-c2cc3nc(C)cc(NCCCn4ccnc4)n3n2)c1	AMA1 RON2 block inconclusive, Pf growth 48h inconclusive (no result: Pf growth 96h)
CCOc1ccc(OCCSc2nnnn2-c2ccccc2)cc1	none (no result: Pf growth 96h)
O=C(c1ccccc1F)N1CCN(S(=O)(=O)c2ccc(S(=O)(=O)N3CCCCC3)cc2)CC1	none
C/C(=N\NC(=O)Cn1ccc(C(F)(F)F)n1)c1ccco1	none
CCOC(CNC(=O)Cn1nc(C)c2ccccc21)OCC	Pf growth 96h inconclusive
COc1ccc2cc(C(=O)CS(=O)(=O)c3ccccc3)c(=O)oc2c1	Pf growth 96h 12µM
CN1CCN(NC(=O)/C=C/c2cccc(Cl)c2)CC1	none
c1ccc(N2CC[N+]3(CCCC3)CC2)nc1	none
COc1ccc(N2CCC(CNC(=O)Nc3ccc(OC)cc3OC)C2)cc1 (stereo not given)	AMA1 RON2 block inconclusive, Pf growth 48h inconclusive
C[C@H]1OC(OC2C(O)[C@@H](O)C(OC3C(O)[C@@H](O)C(O)O[C@@H]3CO)O[C@@H]2CO)[C@H](O)C(O)C1N[C@H]1C=C(CO)[C@@H](O)[C@H](O)C1O (stereo not given in full)	none (no result: AMA1 RON2 block, SARS PLpro yeast)
Cc1ccc(C(CC(=O)c2ccc(Cl)cc2)C(=O)O)cc1 (stereo not given)	none
CC(C)OP(=O)(c1ccc(N(C)C)cc1)C(Nc1ccccc1)c1ccccc1 (stereo not given)	AMA1 RON2 block inconclusive, Pf growth 96h inconclusive, Pf growth 48h 8.3µM
CCc1cc2c(=O)c(-c3cnn(-c4ccccc4)c3)c(C)oc2c(CN2CCCCC2)c1O	Pf growth 48h 14.7µM
COc1ccc(N2CCSC2C(=O)NN)cc1 (stereo not given)	Pf growth 96h 9.3µM
COc1ccccc1OCCSc1nnnn1-c1ccc(C)cc1	none (no result: Pf growth 48h)
Cc1cc(Sc2nnc(/N=C/N(C)C)s2)c2ccccc2n1	Pf growth 96h inconclusive, Pf growth 48h inconclusive
CCOc1ccc(OCCCCn2ccnc2)cc1	CHX counter 26
O=C(c1ccc(-n2cncn2)c([N+](=O)[O-])c1)N1CCN(S(=O)(=O)c2ccccc2F)CC1	Pf growth 48h inconclusive (no result: CHX counter, Shiga toxin inh)
CC(/C=N/N1CCN(c2ccccn2)CC1)=C\c1ccccc1	CHX counter 22.8, Shiga toxin inh 46.7
C=CCNc1nc(Cl)nc(NCc2ccco2)n1	Pf growth 96h 9.3µM, Pf growth 48h inconclusive
NCCCn1c(C(=O)c2cc(Cl)c(N)c(Cl)c2)c2ccccc2[n+]1[O-]	Pf growth 96h inconclusive, Pf growth 48h inconclusive (no result: CHX counter, Shiga toxin inh)
COc1ccc(N(CC(=O)NCc2ccccc2)S(C)(=O)=O)cc1	CHX counter 31, Shiga toxin inh 52
O=C1CN(C(=O)c2ccccc2F)C(c2ccc(F)cc2)c2cc(Br)ccc2N1 (stereo not given)	Pf growth 96h inconclusive, Pf growth 48h inconclusive
O=C(CNC(=O)c1cccc(F)c1)N/N=C/c1ccc([N+](=O)[O-])s1	Pf growth 96h inconclusive
Cc1cc2nc(-c3cccc(NC(=O)c4ccc(Br)o4)c3C)oc2cc1C	CHX counter 24
CCOC(=O)c1c(C)oc2c1c(C=NCc1ccccn1)c(O)c1ccccc12	Pf growth 96h inconclusive, Pf growth 48h 2.1µM, CHX counter 29, Shiga toxin inh 47
COc1ccc(-n2c(-c3ccc(Br)cc3)c[n+]3c2CCCCC3)cc1	Pf growth 96h 0.586µM, Pf growth 48h 1.04µM
Cc1ccc(C2=NNC(=O)C(c3ccc(Cl)cc3)C2)cc1 (stereo not given)	none (no result: Pf growth 96h)
COc1ccc(C(=O)Nc2ccccc2C(=O)N/N=C/c2ccco2)cc1	CHX counter 41.3, Shiga toxin inh 54.7
C/C(=N\NC(=O)c1cccnc1)c1ccc(OC2OCCOC2Oc2ccc(/C(C)=N/NC(=O)c3cccnc3)cc2)cc1 (stereo not given)	CHX counter 16, Shiga toxin inh 54
Nc1cc2c(cc1C(=O)c1ccc(Cl)cc1)OCCO2	AMA1 RON2 block inconclusive (no result: Pf growth 48h)
COc1ccc([C@H]2CC(=O)C[C@@H](CCn3cc(CCc4ccccc4)nn3)O2)cc1	none (no result: SARS PLpro yeast, Pf growth 96h, Pf growth 48h, CHX counter, Shiga toxin inh)
O=C(CSc1nnnn1C1CCCCC1)NCc1ccco1	Pf growth 96h inconclusive
Nc1nonc1C(=O)N/N=C/c1ccc(-c2ccc(Cl)c(C(=O)O)c2)o1	Pf growth 96h inconclusive, CHX counter 14, Shiga toxin inh 48
Cc1cccc(C)c1OCc1cc(C(=O)N2CCN3CCCC3C2)no1 (stereo not given)	CHX counter 18.7, Shiga toxin inh 44.5
O=C1CSC(c2cccs2)N1c1ccccc1 (stereo not given)	Pf growth 96h 7.4µM
CCOc1ccc(-c2nnc(N(CC)C(=O)C3CCC3)s2)cc1	Pf growth 96h 6.57µM, Pf growth 48h inconclusive, CHX counter 27.9, Shiga toxin inh 52.5
O=C(COc1ccc(F)cc1)NCCN1CCCC1	Pf growth 96h inconclusive
O=S(=O)(c1ccc(Cl)cc1)c1cnc2ccccc2n1	Pf growth 96h 10µM, Pf growth 48h inconclusive
Cc1ccc(C(=O)c2c3ccc(C(F)(F)F)cc3[n+]([O-])n2CCCN)cc1	Pf growth 96h inconclusive, Pf growth 48h inconclusive (no result: CHX counter, Shiga toxin inh)
CCOC(=O)c1c(C)n(CCN2CCN(C)CC2)c2ccc(OC)cc12	Pf growth 96h 3.7µM, Pf growth 48h inconclusive
Cc1ccc([N+](=O)[O-])cc1S(=O)(=O)NCCc1c(C)[nH]c2c(C)cccc12	Pf growth 96h 9.3µM
Cc1nc(SCC(=O)NNC(=O)c2cccs2)[nH]c(=O)c1C	Pf growth 96h inconclusive
O=C(NCc1cccnc1)c1cc(C2CCCCN2C(=O)c2ccccc2)on1 (stereo not given)	none (no result: SARS PLpro yeast, Pf growth 96h, Pf growth 48h, CHX counter, Shiga toxin inh)
COCCN(C(=O)CCc1ccc(OC)cc1)c1nnc(-c2ccncc2)s1	none
Cc1[nH]c2ccccc2c1C(=O)COC(=O)C1CCC(=O)N1 (stereo not given)	none
Cc1nnc(SCC(=O)Nc2ncc(Cc3ccc(F)cc3)s2)n1N	none
CCc1cc2c(=O)c(-c3nc4ccccc4n3C)coc2c(CN2CCOCC2)c1O	SARS PLpro yeast inconclusive (no result: Pf growth 96h)
CCOc1cc(C2C3=C(CC(C)(C)CC3=O)Nc3n[nH]c(C)c32)ccc1O (stereo not given)	none
CCn1nc(C)c(/C=N/NC(=O)Cn2nccc2C)c1C	CHX counter 37.4, Shiga toxin inh 71.7
COc1cccc2cc(C(=O)CS(=O)(=O)c3ccc(C(C)(C)C)cc3)c(=O)oc12	Pf growth 96h inconclusive

Screens: PubChem BioAssay, National Center for Advancing Translational Sciences (NCATS)
